According to PubChem BioAssay AID1159580 (chemical genetic matrix, 2015):
In all, about 5,500 compounds went through this assay and about 2,000 (36%) were called active. Inconclusive results (about 18%) are left out. Rule as the data show it: active = normalized growth mostly below about 0.91 (no sharp cut-off); inconclusive = no clear call, values can overlap the other calls; inactive = mostly above about 0.92. The list shows a part of the results. Where a SMILES comes first, the peptide text is derived from it. The star is where a group is joined. Cbz = O=C(OCc1ccccc1)*

Test: chemical genetic growth profiling, strain panel (AID 1159580);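 also: tested at 20 µM; growth read once vehicle control cultures reached saturation at 30 °C; 1 = growth at the plate median or of vehicle wells; lower values mean less growth of the strain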
Conditions: S. cerevisiae deletion strains, growth OD
[1] = locus YHR030C, strain SLT2, active compounds read low
[2] = locus YHR079C, strain IRE1, active compounds read low
[3] = locus YJL095W, strain BCK1, active compounds read low
[4] = locus YJR066W, strain TOR1, active compounds read low
[5] = locus YLR113W, strain HOG1, active compounds read low
[6] = locus YNL183C, strain NPR1, active compounds read low
[7] = locus YOR231W, strain MKK1, active compounds read low
[8] = locus YPL256C, strain CLN2, active compounds read low
[9] = locus YAL040C, strain CLN3, active compounds read low
[10] = locus YCL061C, strain MRC1 (second series), active compounds read low
[11] = locus YDR363W, strain ESC2, active compounds read low
[12] = locus YER002W, strain NOP16, active compounds read low
[13] = locus YJR075W, strain HOC1, active compounds read low
[14] = locus YMR263W, strain SAP30, active compounds read low
[15] = locus YMR307W, strain GAS1, active compounds read low
[16] = locus YNL175C, strain NOP13, active compounds read low
[17] = locus YNL197C, strain WHI3, active compounds read low
[18] = locus YNL224C, strain SQS1, active compounds read low
[19] = locus YNL322C, strain KRE1, active compounds read low
[20] = locus YOR083W, strain WHI5 (second series), active compounds read low
[21] = locus YPL055C, strain LGE1, active compounds read low

Measured: normalized growth

COC(=O)[C@H](Cc1ccccc1)NC(=O)[C@@H](N)CC(=O)O (H-Asp-Phe-OMe)
inactive: locus YAL021C, strain ccr4, active compounds read low 1.01 | locus YAL026C, strain drs2, active compounds read low 1.01 | locus YAL030W, strain snc1, active compounds read low 1 | locus YBL061C, strain skt5, active compounds read low 1.02 | locus YBR009C, strain hhf1, active compounds read low 1.02 | locus YBR023C, strain chs3, active compounds read low 1.02 | locus YBR171W, strain sec66, active compounds read low 1.02 | locus YBR231C, strain swc5, active compounds read low 1.03 | locus YBR279W, strain paf1, active compounds read low 1.02 | locus YCL011C, strain gbp2, active compounds read low 1.02 | locus YCL016C, strain dcc1, active compounds read low 1.01 | locus YCL061C, strain MRC1, active compounds read low 1.01 | locus YCL069W, strain vba3, active compounds read low 1.02 | locus YCR088W, strain abp1, active compounds read low 1.01 | locus YDL005C, strain med2, active compounds read low 1 | locus YDL040C, strain nat1, active compounds read low 1.01 | locus YDR001C, strain nth1, active compounds read low 1.02 | locus YDR069C, strain doa4, active compounds read low 1.02 | locus YDR137W, strain rgp1, active compounds read low 1.01 | locus YDR159W, strain sac3, active compounds read low 1.02 | locus YDR195W, strain ref2 1.01 | locus YDR297W, strain sur2, active compounds read low 1.02 | locus YDR334W, strain swr1, active compounds read low 1.01 | locus YDR335W, strain msn5, active compounds read low 1.02 | locus YDR392W, strain spt3, active compounds read low 0.958 | locus YEL003W, strain gim4, active compounds read low 1.02 | locus YEL037C, strain rad23, active compounds read low 1.02 | locus YEL061C, strain CIN8 (second series), active compounds read low 1.01 | locus YER015W, strain faa2, active compounds read low 1.01 | locus YER016W, strain bim1, active compounds read low 1.01 | locus YER111C, strain swi4, active compounds read low 1.02 | locus YER155C, strain BEM2 (second series), active compounds read low 1.03 | locus YFR010W, strain ubp6, active compounds read low 1.02 | locus YGL167C, strain pmr1, active compounds read low 1.02 | locus YGL173C, strain kem1, active compounds read low 1.01 | locus YGL227W, strain vid30, active compounds read low 1.02 | locus YGL240W, strain doc1, active compounds read low 1.04 | locus YGL253W, strain hxk2, active compounds read low 1 | locus YHR013C, strain ard1, active compounds read low 1.01 | locus YHR027C, strain rpn1, active compounds read low 1.02 | [1] 1.02 | [2] 1.02 | locus YHR142W, strain chs7, active compounds read low 1.01 | locus YJL092W, strain hpr5, active compounds read low 1.02 | locus YJL095W, strain BCK1 (second series), active compounds read low 1.02 | [3] 0.978 | locus YJL115W, strain asf1, active compounds read low 1.02 | locus YJL129C, strain trk1, active compounds read low 1.01 | locus YJL154C, strain vps35, active compounds read low 1.02 | locus YJL164C, strain tpk1, active compounds read low 0.999 | locus YJL166W, strain qcr8, active compounds read low 1.03 | [4] 0.961 | locus YKL160W, strain elf1, active compounds read low 1.02 | locus YKR026C, strain gcn3, active compounds read low 1.02 | locus YKR091W, strain srl3, active compounds read low 1.02 | locus YLL001W, strain dnm1, active compounds read low 1.01 | locus YLL026W, active compounds read low 1.02 | locus YLL041C, strain sdh2, active compounds read low 1.02 | locus YLR027C, strain aat2, active compounds read low 1.02 | [5] 0.969 | locus YLR221C, strain rsa3, active compounds read low 0.998 | locus YLR258W, strain gsy2, active compounds read low 1.02 | locus YLR262C, strain YPT6 (second series), active compounds read low 1.02 | locus YLR320W, strain mms22, active compounds read low 1.01 | locus YLR342W, strain FKS1, active compounds read low 1.03 | locus YLR357W, strain rsc2, active compounds read low 1.03 | locus YLR370C, strain arc18, active compounds read low 1.01 | locus YLR384C, strain iki3, active compounds read low 1.02 | locus YML120C, strain ndi1, active compounds read low 1.01 | locus YMR058W, strain fet3, active compounds read low 1.02 | locus YMR125W, strain sto1, active compounds read low 1.01 | locus YMR129W, active compounds read low 1.02 | locus YMR205C, strain PFK2, active compounds read low 1.02 | locus YMR231W, strain pep5, active compounds read low 1.03 | locus YNL071W, strain lat1, active compounds read low 1.02 | [6] 0.96 | locus YNL209W, strain ssb2, active compounds read low 1.01 | locus YNL248C, strain rpa49, active compounds read low 1 | locus YNL322C, strain KRE1 (second series), active compounds read low 1.02 | locus YNR049C, strain mso1, active compounds read low 1.02 | locus YOR001W, strain rrp6, active compounds read low 1.01 | locus YOR070C, strain gyp1, active compounds read low 1.01 | locus YOR080W, strain dia2, active compounds read low 1.02 | locus YOR083W, strain WHI5, active compounds read low 1.02 | locus YOR106W, strain vam3, active compounds read low 1.03 | [7] 1.02 | locus YOR265W, strain rbl2, active compounds read low 1.01 | locus YOR270C, strain vph1, active compounds read low 1.05 | locus YOR290C, strain snf2, active compounds read low 0.995 | locus YPL051W, strain arl3, active compounds read low 1.03 | locus YPL078C, strain atp4, active compounds read low 1.02 | locus YPL106C, strain sse1, active compounds read low 1.03 | locus YPL240C, strain hsp82, active compounds read low 1.01 | [8] 1.02

Cc1ccc(S(=O)(=O)N[C@@H](Cc2ccccc2)C(=O)CCl)cc1
inactive: [9] 0.932 | [10] 0.987 | locus YDR150W, strain NUM1, active compounds read low 0.998 | [11] 1 | [13] 0.959 | [14] 0.993 | locus YNL128W, strain TEP1, active compounds read low 0.955 | [18] 0.954 | [19] 1.01 | [20] 0.957 | [21] 0.983
active: [12] 0.904 | [15] 0.896 | [16] 0.902 | [17] 0.892

Cc1ccc(S(=O)(=O)N[C@@H](CCCCN)C(=O)CCl)cc1
inactive: locus YAL013W, strain DEP1, active compounds read low 1.02 | [9] 1.04 | [10] 1.01 | [11] 1.05 | [12] 1.02 | locus YGR229C, strain SMI1, active compounds read low 0.962 | [13] 0.995 | [14] 1.01 | [15] 1.01 | [16] 1.01 | [17] 1.02 | [18] 1.01 | [19] 1.02 | [20] 1.01 | [21] 1.03

CC(C)[C@H](NC(=O)OCc1ccccc1)C(=O)N[C@H](C=O)Cc1ccccc1 (Cbz-Val-Phe-aldehyde)
inactive: [9] 0.961 | [10] 1 | [11] 1.04 | [12] 0.993 | [14] 0.976 | [15] 1.02 | [16] 0.969 | [17] 0.969 | [18] 0.996 | [19] 1 | [20] 0.997

CC(=O)NC(Cc1ccccc1)C(=O)O (stereo not drawn)
inactive: [1] 0.979 | [2] 0.984 | [3] 0.985 | [4] 0.91 | [5] 1.02 | [6] 0.89 | [7] 0.997 | [8] 0.984
